Source: PubChem
PfM18AAP inh = PfM18AAP enzyme inhibition; recombinant PfM18AAP, H-Glu-NHMec fluorogenic cleavage; inhibition, % at 7.35 µM; actives 1.2% (n = 290,000); AID 1822;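 active means inhibition above the campaign mean inhibition over all tested compounds plus 3 SD, cut at about 28% in these data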;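 further: 0% = plate median of test compound wells and 100% = 2 mM ZnCl2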
ALR inh = human ALR oxidase inhibition via reduced H2O2 | actives 3.8% (n = 290,000) | AID 485317 | purified ALR, DTT oxidation, H2O2 HRP-luminol luminescence | inhibition, % (concentration not given with the values) | P55789;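 active means mean replicate inhibition above about 79%, with every replicate also reaching it, limit read from the data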
Target sequence (P55789 whole entry, looked up): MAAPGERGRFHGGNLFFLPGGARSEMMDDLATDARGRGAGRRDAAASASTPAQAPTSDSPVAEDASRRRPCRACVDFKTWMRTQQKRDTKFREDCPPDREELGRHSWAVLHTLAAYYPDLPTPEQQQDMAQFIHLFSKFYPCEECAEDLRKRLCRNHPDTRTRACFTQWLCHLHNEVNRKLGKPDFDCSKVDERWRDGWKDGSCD
PfG6PD inh = PfG6PD (Plasmodium falciparum) enzyme inhibition. actives 0.78% (n = 350,000). AID 504690. PfGluPho enzyme, NADPH resazurin-diaphorase fluorescence. inhibition, % at 20 µM;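 active means inhibition reaching at least a set limit at 20 µM in the primary screen, cut at about 59% in these data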;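 further: 0% = DMSO wells with substrate and 100% = DMSO wells lacking glucose-6-phosphate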
PHOSPHO1 block = PHOSPHO1 (human) inhibition; Q8TCT1; recombinant PHOSPHO1, absorbance phosphatase assay; inhibition, % at 13.3 µM; actives 1.1% (n = 290,000); AID 1565; in the data active means inhibition above about 60%
Target sequence (Q8TCT1 whole entry, looked up): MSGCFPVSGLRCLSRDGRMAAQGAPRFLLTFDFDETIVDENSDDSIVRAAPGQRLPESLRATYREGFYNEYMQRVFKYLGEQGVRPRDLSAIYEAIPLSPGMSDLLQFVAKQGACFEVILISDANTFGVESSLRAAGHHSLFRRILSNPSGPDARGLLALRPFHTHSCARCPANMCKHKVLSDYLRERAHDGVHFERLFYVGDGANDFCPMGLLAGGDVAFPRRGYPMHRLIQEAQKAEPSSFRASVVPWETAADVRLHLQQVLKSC
H9c2 protect = protects H9c2 cardiomyocytes from peroxide injury. H2O2 injury protection, ATPLite, 2 h. protection from H2O2 cell death, % at 20 µM. actives 0.63% (n = 360,000). AID 588492;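 active means compounds giving at least 50% protection of heart cells from peroxide-induced death in the single-dose screen, raw or plate-pattern-corrected value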;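 further: 0% = DMSO wells with peroxide and 100% = DMSO wells without peroxide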
An asterisk follows results filed as active; nt = not tested or not shown. Rows were chosen to be rich in hits. Some 5.6% of all compounds tested hit in one or more screens of this group.

SMILES	PfM18AAP inh	ALR inh	PfG6PD inh	PHOSPHO1 block	H9c2 protect
Cc1cc(C)nc(-n2nc(C)c(Br)c2Nc2ccc(Br)cc2)n1	3	-3	-4	-12	-1
COc1cccc(N2CCN(C(=O)c3ccc(CS(=O)Cc4ccc(C)cc4)o3)CC2)c1 (stereo not given)	3	79*	-6	-32	12
CCOC(=O)C1CCN(C(=O)c2ccc3c(c2)NC(=O)/C(=C/c2ccccc2)S3)CC1	-5	-19	2	54	-9
Cc1ccc(C)c(NC(=O)CN(C)C(=O)c2ccc(-c3cccc(C(F)(F)F)c3)o2)c1	nt	1	21	nt	-5
COc1cc(C(=O)Nc2ccc(N(C)C)cc2)cc(OC)c1OC	-15	99*	40	29	-6
CCOC(=O)C1CCCN(C2=NC(=O)/C(=C/c3ccc(OC)cc3OC)S2)C1 (stereo not given)	28*	13	49	-42	33
CCn1c(O)c(/C=N/N=C2CCCCC2)c2cc(C3=NNC(=O)CC3)ccc21	5	64	24	49	54*
CCc1ccc(NC(=O)CSc2nc(=O)n(CCCN(C)C)c3c2CCC3)cc1	nt	97*	15	nt	6
O=C(N/N=C/c1cc(Br)cc(Br)c1O)c1cccc(S(=O)(=O)N2CCOCC2)c1	-7	-4	-44	25	50*
CSc1ccc(-c2nc(CSCC(=O)NCCCN3CCOCC3)c(C)o2)cc1	-1	nt	-8	13	-3
O=C1C=C(O)CC(c2ccco2)C1 (stereo not given)	12	-6	6	10	5
CC1(C)Cc2c(sc3c2c(=N)n(Cc2ccco2)c(=O)n3Cc2ccccc2)CO1	-6	-9	-2	-10	-10
C/C(CCC1CC(C)(C)OC1=O)=N\NC(N)=S (stereo not given)	14	6	0	16	-2
CC(C)c1ncc(CO)n1Cc1c(Cl)cccc1Cl	nt	nt	-8	nt	4
CCCC[n+]1c(C)sc2cc(OC)ccc21	24	nt	25	-45	-11
CCCCN(C=O)c1c(CC)nc2ccc(C(=O)N(C)Cc3ccco3)cn12	nt	nt	nt	nt	8
CCN(CC(=O)Nc1ccc(OC)cc1)C(=O)c1cc(S(=O)(=O)N(C)C)ccc1N1CCCC1	nt	1	-17	nt	0
COc1ccccc1C(=O)NNC1=C(C(=O)C(F)(F)F)CCC1	1	11	-14	45	67*
Cc1ccc(NC(=O)CSc2nc(=O)n(CCCN(C)C)c3c2CCC3)c(C)c1	nt	-10	-8	nt	0
c1ccc(-c2nc(N3CCOCC3)cc(N3CCOCC3)n2)cc1	-2	0	-11	38	-5
Cc1ccc(OCc2nnc(SCC(=O)CC(=O)Nc3ccccc3)o2)cc1	18	-11	-19	73*	-8
O=[N+]([O-])c1ccc2nc(-c3ccccc3[N+](=O)[O-])[nH]c2c1	4	-1	14	-7	-8
C/C(=C\C(=O)c1ccc(Cl)cc1)NCc1ccc2c(c1)OCO2	-7	-1	-7	85*	-19
O=C(CSc1nc(O)cc(=O)[nH]1)N1c2ccccc2Sc2ccccc21	7	99*	-12	29	-4
N#C/C(=C\c1ccc(N2CCOCC2)o1)C(=O)NC1CCCCC1	7	79*	4	28	-1
SMILES	PfM18AAP inh	ALR inh	PfG6PD inh	PHOSPHO1 block	H9c2 protect
CCOC(=O)CN1N=C(c2ccc(Cl)cc2)CCC1=O	-1	-2	-2	-3	9
COc1cc(CCC(=O)OCC(=O)Nc2ccc(F)cc2F)cc(OC)c1OC	-1	-6	7	13	-4
COc1ccc(CCNC(=O)CSC2=NS(=O)(=O)c3cc(F)ccc3N2)cc1OC	nt	nt	-10	nt	-4
O=C(O)C1(Nc2ccccc2Cl)CCCC1	nt	nt	2	nt	1
CSc1ncc(Cl)c(C(=O)Nc2cccnc2)n1	0	-4	9	nt	3
O=C(C[C@H]1C[C@@H]2c3cc(NC(=O)c4ccc5c(c4)OCO5)ccc3O[C@@H]2[C@H](CO)O1)NCc1cc(F)ccc1F	nt	nt	16	nt	-10
CC(=O)Oc1ccc(N(C(C)=O)S(=O)(=O)c2ccc3ccccc3c2)cc1	-5	nt	4	5	-10
CC1CC(C)CN(C(=O)c2ccc(-c3ccc([N+](=O)[O-])cc3)o2)C1 (stereo not given)	nt	89*	32	nt	-10
Cc1ccc(S(=O)(=O)NN=C2CCc3ccccc32)cc1	nt	nt	18	nt	-5
Cc1onc(-c2ccccc2)c1C(=O)NC(=S)NNC(=O)c1ccccc1O	9	30	-33	7	60*
O=C(NCCCN1CCOCC1)c1cc2c(s1)CSC2	2	99*	6	27	5
COc1ccccc1NCCC(=O)OCC(=O)NC1CC1	6	99*	-10	-9	-2
O=C1NC[C@H](c2ccccc2)OC(=O)[C@H](Cc2ccc(F)cc2)CC/C=C/C[C@H]1CC(=O)N(CCO)Cc1ccccc1	nt	10	-8	nt	52*
C/C(N)=C(/C#N)C(=O)CSc1nc2ccc(C)cc2[nH]1	-10	6	3	72*	4
CCOC(=O)c1cc([N+](=O)[O-])cc([N+](=O)[O-])c1Sc1ncnc2nc[nH]c12	nt	nt	47	nt	-18
COc1cc(C(=O)Oc2ccccc2/C=N/NC(=O)c2ccc(Cl)cc2)cc(OC)c1OC	5	-2	-28	-2	33
CCc1nc(SCC(=O)c2ccc(C)c(C)c2)n[nH]1	-7	93*	20	99*	-4
COc1cccc(C(=O)CC(C#N)c2ccc(F)cc2)c1 (stereo not given)	-2	-2	-9	44	-4
CCC(C)N(C(=O)CSc1nc(-c2cccs2)nc2ccccc12)C1CCS(=O)(=O)C1 (stereo not given)	nt	nt	-16	nt	14
CC(=O)Oc1cc(OC(C)=O)c2c(C)cc(=O)oc2c1	2	13	6	13	12
O=C(NCCc1cccc(Cl)c1)c1cccc(-n2cnnn2)c1	nt	nt	7	nt	1
COc1ccc(C(=O)COC(=O)Cn2[nH]c(=O)c3ccccc3c2=O)c(OC)c1	nt	0	0	nt	62*
CSc1ccc(-c2nc3cnccn3c2Nc2ccc3c(c2)OCO3)cc1	13	100*	32	15	15
O=c1c2cc3c(cc2[nH]c(=S)n1Cc1ccco1)OCO3	0	64	44	78*	23
CC1OC(c2ccccc2)OC2COC(c3ccccc3)OC12 (stereo not given)	nt	nt	-17	nt	4
Cc1ccc2nc(C)cc(N/N=C/c3cccc(O)c3)c2c1	4	99*	9	29	-12
O=C(c1cc(-c2cccnc2)nc2ccccc12)N1CCN(S(=O)(=O)c2ccc(Cl)s2)CC1	nt	nt	-1	nt	4
